Assay [1] in a line: yeast TOR pathway RPL19A-GFP modulators, primary screen, cell-based, S. cerevisiae, multiplex flow cytometry (AID 1862; in the data active = percent of DMSO control GFP below about 86%;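 also: lower values mimic rapamycin by blocking the RPL19A rise seen in DMSO cells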). The settings on record: S. cerevisiae RPL19A-GFP strain, flow cytometry fluorescence, 3 h; at 10 µM; stronger effect = lower value.
Assay [2] in a line: modulators of MEP2-GFP levels in yeast, primary screen, S. cerevisiae, multiplex flow cytometry (AID 1867;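 active = GFP response, as percent of the DMSO control, above the screen-wide mean plus 3 SD, about 139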;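 also: median GFP channel fluorescence of barcode-gated MEP2-GFP cells measured by flow cytometry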). The settings on record: S. cerevisiae MEP2-GFP strain, 3 h, at 10 µM, stronger effect = higher value, 100% means same as DMSO wells.
A short description of assay [3]: modulators of CIT2-GFP expression in yeast, primary screen, S. cerevisiae, GFP fusion, multiplex flow cytometry (AID 1870;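 active = percent response above a set limit, the screen-wide mean plus 3 SD, cut at about 130% in these data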;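 also: barcoded CIT2-GFP strain pooled with four other GFP strains with rapamycin as positive control; median GFP fluorescence per well over plate mean of DMSO wells so 100% = DMSO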). The settings on record: 3 h, at 10 µM, stronger effect = higher value.
A short description of assay [4]: modulators of LAP4-GFP expression in yeast, primary screen, S. cerevisiae, multiplex flow cytometry (AID 1873;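 active = GFP signal, as percent of the solvent control, above the screen mean plus 3 SD, about 149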). To be noted: 3 h, at 10 µM, stronger effect = higher value.
The nature of assay [5]: modulators of AGP1-GFP expression in yeast TOR pathway, primary screen, cell-based, multiplex flow cytometry, S. cerevisiae (AID 1887;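 active = GFP signal above the screen-wide mean plus 3 SD, that is over about 124.5% of the solvent control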;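 also: AGP1-GFP fusion strain of S. cerevisiae within a five-strain barcoded multiplex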). To be noted: 3 h, at 10 µM, stronger effect = higher value.
Assay [6] can be described thus: inhibitors of CD8+ T cell-vesicle binding, pilot screen, LFA-1/ICAM-1 modulator project, MLPCN validation set, flow cytometry (AID 2523;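 active = response below a set limit, under 55% cells CD8-positive and vesicle-bound, and CD8 cells' 90th-percentile brightness under 279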;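 as to vesicle binding response: mean PE anti-B7-1 fluorescence of CD8+ cells relative to row control; 100% = QL9-loaded vesicles with DMSO vehicle in the same plate row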). The settings on record: 2C mouse CD8+ T cells, at 7 µM, stronger effect = lower value; double positive events: measured here: CD8+/vesicle+ event percentage.
Assay [7] deals with Integrin beta-1 (Homo sapiens) + Integrin alpha-4 (Homo sapiens) (UniProt P13612+P05556). In words: inhibition of HUTS-21 binding to VLA-4, pilot screen, VLA-4 allosteric modulator project, U937 cells, HUTS-21 mAb, flow cytometry, validation set (AID 2674;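 active = inhibition above 50%, about 3 SD of the validation set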;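 also: antibody binding induced by the VLA-4 ligand LDV present at three times its Kd; 0% = LDV ligand with antibody and no compound and 100% = antibody without LDV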). The settings on record: HUTS-21 LIBS mAb binding, at 6.7 µM, stronger effect = higher value, binding induced by LDV ligand.
Sequence of Integrin beta-1 (Homo sapiens) + Integrin alpha-4 (Homo sapiens) (P05556 whole entry, looked up): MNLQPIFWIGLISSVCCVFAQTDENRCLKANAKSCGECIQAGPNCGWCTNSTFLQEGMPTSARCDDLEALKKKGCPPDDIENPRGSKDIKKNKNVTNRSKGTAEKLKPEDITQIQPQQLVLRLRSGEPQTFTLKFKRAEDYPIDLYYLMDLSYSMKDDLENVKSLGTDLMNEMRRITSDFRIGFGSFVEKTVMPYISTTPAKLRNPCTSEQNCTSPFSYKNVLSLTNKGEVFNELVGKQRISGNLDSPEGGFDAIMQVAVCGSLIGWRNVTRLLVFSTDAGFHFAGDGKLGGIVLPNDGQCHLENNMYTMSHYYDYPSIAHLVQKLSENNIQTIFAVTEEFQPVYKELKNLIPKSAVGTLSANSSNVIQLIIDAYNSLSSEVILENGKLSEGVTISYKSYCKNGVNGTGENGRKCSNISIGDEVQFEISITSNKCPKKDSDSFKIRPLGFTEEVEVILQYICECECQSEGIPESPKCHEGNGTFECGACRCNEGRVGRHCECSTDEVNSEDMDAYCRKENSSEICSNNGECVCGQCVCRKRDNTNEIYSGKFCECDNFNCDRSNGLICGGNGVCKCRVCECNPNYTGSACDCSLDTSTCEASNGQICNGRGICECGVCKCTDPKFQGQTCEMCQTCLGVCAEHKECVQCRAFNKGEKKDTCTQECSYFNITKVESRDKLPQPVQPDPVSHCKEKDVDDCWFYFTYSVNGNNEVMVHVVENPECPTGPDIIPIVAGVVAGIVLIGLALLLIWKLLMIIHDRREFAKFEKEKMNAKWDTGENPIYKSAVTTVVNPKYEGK
Sequence of Integrin beta-1 (Homo sapiens) + Integrin alpha-4 (Homo sapiens) (P13612 whole entry, looked up): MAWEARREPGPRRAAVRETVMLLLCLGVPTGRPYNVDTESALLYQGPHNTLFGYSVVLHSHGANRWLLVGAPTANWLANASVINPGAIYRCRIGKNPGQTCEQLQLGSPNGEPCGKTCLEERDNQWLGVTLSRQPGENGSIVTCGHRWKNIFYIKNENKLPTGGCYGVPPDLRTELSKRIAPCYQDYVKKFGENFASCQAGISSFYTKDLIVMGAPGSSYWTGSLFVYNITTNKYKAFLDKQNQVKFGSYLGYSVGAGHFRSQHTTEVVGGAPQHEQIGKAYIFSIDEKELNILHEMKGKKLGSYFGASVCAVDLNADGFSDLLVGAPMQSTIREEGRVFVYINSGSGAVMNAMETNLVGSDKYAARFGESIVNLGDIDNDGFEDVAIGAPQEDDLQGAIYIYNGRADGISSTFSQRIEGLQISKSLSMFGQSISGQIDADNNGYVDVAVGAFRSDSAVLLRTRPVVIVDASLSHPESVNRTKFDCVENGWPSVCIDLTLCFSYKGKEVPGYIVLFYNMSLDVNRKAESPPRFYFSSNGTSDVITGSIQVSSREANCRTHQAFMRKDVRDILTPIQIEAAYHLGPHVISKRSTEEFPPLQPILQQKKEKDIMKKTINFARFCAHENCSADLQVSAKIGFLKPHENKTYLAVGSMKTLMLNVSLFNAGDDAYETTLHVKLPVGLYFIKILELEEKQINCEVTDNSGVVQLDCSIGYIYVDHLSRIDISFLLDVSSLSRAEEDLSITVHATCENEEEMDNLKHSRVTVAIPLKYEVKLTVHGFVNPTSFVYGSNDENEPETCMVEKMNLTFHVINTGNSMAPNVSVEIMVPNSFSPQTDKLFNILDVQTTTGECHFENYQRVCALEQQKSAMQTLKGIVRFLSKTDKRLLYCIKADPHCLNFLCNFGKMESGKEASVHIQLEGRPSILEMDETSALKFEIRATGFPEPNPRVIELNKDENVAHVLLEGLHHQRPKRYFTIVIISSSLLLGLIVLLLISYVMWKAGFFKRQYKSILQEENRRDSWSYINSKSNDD
The nature of assay [8]: superoxide lowering in aged yeast cells, pilot screen, validation compound set (AID 2706;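 active = superoxide response below 65% of plate, a cut near 3 SD across the whole screen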;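 also: yeast exposed to compound for one week at 30 degrees C before staining; 100% = mean of all compound wells on the same plate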). To be noted: S. cerevisiae aging, superoxide DHE fluorescence; at 10 µM; stronger effect = lower value.
Assay [9] concerns the target Beta-adrenergic receptor kinase 1 (Homo sapiens) (UniProt P25098). In words: GRK2 binders displacing RNA aptamer, biochemical, validation, human GRK2, bead flow cytometry (AID 488806;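 active = aptamer binding inhibition above 30%, about 3 SD of noise from non-fluorescent compounds; inactive = inhibition at or below 30%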). To be noted: bead-bound GRK2, FAM-aptamer displacement, at 10 µM, stronger effect = higher value.
Assay [10] addresses Beta-2 adrenergic receptor (Homo sapiens) (UniProt P07550). In words: beta2AR agonists driving receptor internalization, pilot screen, cell-based, FAP fluorogen, flow cytometry, validation set (AID 504459;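 active = percent response above 42, roughly 3 SD of non-fluorescent test compounds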;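 also: agonist-driven loss of surface beta2AR via internalization measured by FAP dye flow cytometry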). The settings on record: Am2.2-beta2AR cells, FAP surface receptor flow cytometry; at 10 µM; stronger effect = higher value.
Assay [11] has as its target AP-2 complex subunit beta (Homo sapiens) (UniProt P63010). In words: inhibitors of arrestin peptide binding to AP2, pilot screen, biochemical, validation set, GST-AP2 beads, flow cytometry (AID 504541;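 active = inhibition above 54%, about 3 SD of non-fluorescent compounds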;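 also: AP2 carries R879A mutation and is captured from E. coli lysate; bead-bound FITC arrestin peptide fluorescence measuring arrestin peptide binding to AP2; 0% = DMSO wells and 100% = excess unlabeled arrestin peptide control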). To be noted: FITC arrestin peptide, at 10 µM, stronger effect = higher value, AP2 beta2 appendage fragment, R879A mutant.
Assay [12] in a line: yeast V-ATPase proton transport modulators, S. cerevisiae, pHLuorin, HTS validation (AID 504600; in the data active = response above about 15%;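 also: plate controls were DMSO for no effect and reference compound for full effect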). The settings on record: S. cerevisiae pHLuorin cytosolic pH, at 10 µM, stronger effect = higher value.
The subject of assay [13] is anti-desmoglein-3 scFv antibody binding to human DSG3. As to the kind of experiment: inhibitors of anti-DSG3 scFv binding to DSG3, pilot screen, biochemical, validation compound set, bead-based, flow cytometry (AID 588368;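 active = binding below the plate cutoff, the plate median minus 3 SD, with a reading above zero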;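 also: signal is the median channel fluorescence of bead-bound GFP antibody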). To be noted: Protein G beads, DSG3-Fc, scFv-GFP binding, at 10 µM, stronger effect = lower value.
Assay [14] can be described thus: inhibitors of fungal efflux pumps CDR1, CDR2, MDR1, pilot screen, validation compound set, multiplex, phenotypic (AID 588506;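 active = efflux inhibition above 0.42, the validation set average plus 4 SD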;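 also: Nile Red retained in cells so higher fluorescence means more efflux inhibition; 0 = negative control wells and 1 = enniatin B 25 µM full block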). To be noted: S. cerevisiae pump-expressing triplex, Nile Red efflux flow cytometry; at 10 µM; stronger effect = higher value; the pumps come from Candida albicans.
For assay [15], the target named is ATP-binding cassette sub-family B member 6 (Homo sapiens) (UniProt Q9NP58). In words: ABCB6 transporter inhibitors, pilot screen, K562-ABCB6 cells, flow cytometry, validation set (AID 588550;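 active = inhibition above the screen-wide mean plus 3 SD, about 51%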;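 also: 0% = DMSO wells and 100% = benzethonium chloride 70 µM positive control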). To be noted: K562-ABCB6 porphyrin accumulation, 1 h, at 10 µM, stronger effect = higher value.
Sequence of ATP-binding cassette sub-family B member 6 (Homo sapiens) (Q9NP58 whole entry, looked up): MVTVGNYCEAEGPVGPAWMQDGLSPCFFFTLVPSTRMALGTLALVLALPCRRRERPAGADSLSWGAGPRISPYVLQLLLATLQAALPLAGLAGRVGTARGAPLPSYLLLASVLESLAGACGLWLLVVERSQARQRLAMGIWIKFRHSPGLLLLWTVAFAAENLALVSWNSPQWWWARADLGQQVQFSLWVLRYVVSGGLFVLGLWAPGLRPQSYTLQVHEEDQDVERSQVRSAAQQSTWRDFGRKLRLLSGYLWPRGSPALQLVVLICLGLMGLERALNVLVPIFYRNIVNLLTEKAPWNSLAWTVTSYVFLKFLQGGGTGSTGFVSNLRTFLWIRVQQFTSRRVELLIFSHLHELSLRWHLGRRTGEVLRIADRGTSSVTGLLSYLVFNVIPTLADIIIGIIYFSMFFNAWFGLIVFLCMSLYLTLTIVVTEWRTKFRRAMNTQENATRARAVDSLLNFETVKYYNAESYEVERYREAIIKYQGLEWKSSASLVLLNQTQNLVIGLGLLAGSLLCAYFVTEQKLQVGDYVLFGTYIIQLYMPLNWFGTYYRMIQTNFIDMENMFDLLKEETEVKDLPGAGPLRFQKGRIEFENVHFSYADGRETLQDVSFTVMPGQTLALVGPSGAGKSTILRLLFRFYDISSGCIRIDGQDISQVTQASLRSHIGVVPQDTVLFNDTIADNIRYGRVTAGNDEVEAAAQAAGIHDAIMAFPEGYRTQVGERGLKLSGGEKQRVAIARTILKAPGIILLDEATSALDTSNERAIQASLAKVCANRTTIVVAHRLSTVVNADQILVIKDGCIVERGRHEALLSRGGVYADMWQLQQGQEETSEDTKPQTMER
Assay [16] can be described thus: promoters of myeloid differentiation in arrested cells, primary screen, cell-based, GFP/MAC1 double positive, flow cytometry, validation set (AID 588685).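 Also: compound exposure lasts four days before antibody staining and flow analysis; 0% = DMSO wells and 100% = 5 µM fulvestrant positive control.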 To be noted: ER-HoxA9 marrow cells, stronger effect = higher value, normalized: vehicle 0, fulvestrant 100.

Inconclusive results are not listed. Activity calls are given as the source filed them.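 The calls were made as follows, unless noted: active = differentiation response of at least 50%, scaled between solvent and reference control, from cells with both markers; inactive = the rest.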

Sequence of AP-2 complex subunit beta (Homo sapiens) (P63010 whole entry, looked up, the tested form may be a part, one chain of several): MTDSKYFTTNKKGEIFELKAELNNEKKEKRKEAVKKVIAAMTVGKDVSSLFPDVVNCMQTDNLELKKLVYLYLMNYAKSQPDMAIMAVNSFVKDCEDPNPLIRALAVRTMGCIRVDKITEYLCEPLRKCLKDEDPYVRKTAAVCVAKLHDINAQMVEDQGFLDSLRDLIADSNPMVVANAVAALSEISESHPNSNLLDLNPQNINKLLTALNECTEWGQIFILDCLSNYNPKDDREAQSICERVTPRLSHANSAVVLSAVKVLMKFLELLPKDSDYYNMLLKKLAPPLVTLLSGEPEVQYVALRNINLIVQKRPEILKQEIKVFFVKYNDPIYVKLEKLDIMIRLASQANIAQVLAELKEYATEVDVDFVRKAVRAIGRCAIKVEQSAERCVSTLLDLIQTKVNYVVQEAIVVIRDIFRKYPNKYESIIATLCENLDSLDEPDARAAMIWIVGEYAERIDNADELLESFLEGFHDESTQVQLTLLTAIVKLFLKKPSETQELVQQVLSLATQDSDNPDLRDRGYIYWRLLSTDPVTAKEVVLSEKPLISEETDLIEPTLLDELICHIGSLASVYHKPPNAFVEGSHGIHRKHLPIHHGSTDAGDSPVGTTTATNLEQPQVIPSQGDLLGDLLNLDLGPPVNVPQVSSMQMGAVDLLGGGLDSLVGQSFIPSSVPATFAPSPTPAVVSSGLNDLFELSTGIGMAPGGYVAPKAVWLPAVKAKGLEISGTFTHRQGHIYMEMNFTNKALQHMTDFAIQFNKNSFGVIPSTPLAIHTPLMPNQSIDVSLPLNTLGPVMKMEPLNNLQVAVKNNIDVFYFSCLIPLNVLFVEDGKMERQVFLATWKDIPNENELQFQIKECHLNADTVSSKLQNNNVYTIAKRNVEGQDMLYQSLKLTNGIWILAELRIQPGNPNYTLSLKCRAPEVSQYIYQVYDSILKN
Sequence of Beta-2 adrenergic receptor (Homo sapiens) (P07550 whole entry, looked up): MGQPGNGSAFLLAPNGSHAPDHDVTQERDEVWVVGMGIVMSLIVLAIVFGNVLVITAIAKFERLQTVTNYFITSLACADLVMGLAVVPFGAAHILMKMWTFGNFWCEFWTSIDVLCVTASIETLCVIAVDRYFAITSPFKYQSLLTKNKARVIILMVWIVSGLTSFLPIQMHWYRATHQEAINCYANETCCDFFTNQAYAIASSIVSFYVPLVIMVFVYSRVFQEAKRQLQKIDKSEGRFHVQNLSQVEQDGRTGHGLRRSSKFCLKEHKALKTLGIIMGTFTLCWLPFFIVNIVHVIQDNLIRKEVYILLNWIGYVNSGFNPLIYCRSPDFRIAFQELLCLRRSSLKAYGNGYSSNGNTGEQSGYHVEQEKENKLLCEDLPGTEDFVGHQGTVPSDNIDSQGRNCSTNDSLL
Sequence of Beta-adrenergic receptor kinase 1 (Homo sapiens) (P25098 whole entry, looked up): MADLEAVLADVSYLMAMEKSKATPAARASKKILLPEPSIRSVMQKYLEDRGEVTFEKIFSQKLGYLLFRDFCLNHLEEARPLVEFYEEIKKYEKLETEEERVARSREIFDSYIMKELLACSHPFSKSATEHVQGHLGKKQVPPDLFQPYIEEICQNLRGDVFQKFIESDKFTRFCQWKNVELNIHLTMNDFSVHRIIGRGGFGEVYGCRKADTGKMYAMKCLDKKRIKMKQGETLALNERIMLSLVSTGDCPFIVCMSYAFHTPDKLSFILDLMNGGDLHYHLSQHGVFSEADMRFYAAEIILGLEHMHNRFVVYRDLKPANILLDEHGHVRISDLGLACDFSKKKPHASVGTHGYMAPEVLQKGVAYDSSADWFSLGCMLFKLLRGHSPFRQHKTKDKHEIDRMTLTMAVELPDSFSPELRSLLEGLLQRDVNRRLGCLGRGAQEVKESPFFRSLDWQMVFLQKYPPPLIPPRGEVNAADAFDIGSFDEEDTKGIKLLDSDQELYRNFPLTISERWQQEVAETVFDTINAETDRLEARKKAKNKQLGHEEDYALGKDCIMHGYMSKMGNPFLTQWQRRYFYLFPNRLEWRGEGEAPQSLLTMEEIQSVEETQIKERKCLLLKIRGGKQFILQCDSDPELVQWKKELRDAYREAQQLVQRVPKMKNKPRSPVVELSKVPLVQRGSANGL

Regarding `COc1ccc(NC(=O)CC(c2ccccc2)c2ccco2)cc1` (stereo not drawn), the percent of DMSO control GFP in [1] was 103% (inactive). Further, the GFP response vs DMSO was 97.2% (inactive) in [2] and 86.8% (inactive) in assay [4]. In assay [3], the percent response of DMSO control was 105% (inactive). Besides, in assay [5], the GFP response, % of DMSO was 96.8% (inactive). In addition, the double positive events in assay [6] stood at 62.8%. Also, in assay [6], the vesicle binding response is 164% (inactive). Besides, the inhibition was -15% (inactive) in assay [7], -3.8% (inactive) in assay [11] and 3% (inactive) in assay [15]. Besides, in [8], the superoxide response (% of plate) was 91.5% (inactive). In addition, in assay [9], the aptamer binding inhibition is 2% (inactive). In addition, the response was -5.85% (inactive) in assay [10] and 3.58% (inactive) in assay [12]. In addition, in assay [13], the binding (% of control) was 100% (inactive). Further, the efflux inhibition (fraction of control) in assay [14] is -0.07 (inactive). Further, the differentiation response in assay [16] is 1.22% (inactive).
Take `COc1ccc(-n2cc(CNCc3cccnc3)c(-c3cccc(F)c3)n2)cc1`: the percent of DMSO control GFP in [1] is 105% (inactive). The GFP response vs DMSO is 97.2% (inactive) in assay [2] and 110% (inactive) in assay [4]. Also, in [3], the percent response of DMSO control was 115% (inactive). For the same compound, in [5], the GFP response, % of DMSO was 99.1% (inactive). Moreover, the double positive events in [6] came to 64.8%. The vesicle binding response in assay [6] is 314% (inactive). The inhibition in assay [7] was -4.6% (inactive); in assay [11], -5.67% (inactive); in [15], 20% (inactive). The superoxide response (% of plate) in assay [8] was 89.3% (inactive). Further, the aptamer binding inhibition in [9] was 0% (inactive). Moreover, the response in assay [10] is -13.2% (inactive); in [12], -0.1% (inactive). Also, the binding (% of control) in [13] was 104% (inactive). Also, the efflux inhibition (fraction of control) in [14] was -0.26 (inactive). For the same compound, the differentiation response in assay [16] is 4.15% (inactive).
Take `CCc1ccc(/C=C2\Oc3cc(OC(=O)N4CCOCC4)ccc3C2=O)cc1`: the percent of DMSO control GFP in assay [1] was 98.7% (inactive). For the same compound, the GFP response vs DMSO was 99.6% (inactive) in assay [2] and 125% (inactive) in [4]. Also, in [3], the percent response of DMSO control is 83.4% (inactive). In assay [5], the GFP response, % of DMSO is 79.8% (inactive). The same compound gave a double positive events in assay [6] of 64.9%. Besides, the vesicle binding response in assay [6] is 164% (inactive). For the same compound, the inhibition is 11.7% (inactive) in [7], -5.57% (inactive) in assay [11] and 0% (inactive) in [15]. Also, the superoxide response (% of plate) in [8] was 173% (inactive). Further, the aptamer binding inhibition in [9] is 4% (inactive). The response in [10] is -17.4% (inactive); in [12], 1.83% (inactive). Further, the binding (% of control) in assay [13] was 99.3% (inactive). Further, the efflux inhibition (fraction of control) in assay [14] is 0.29 (inactive). The differentiation response in assay [16] is 6.83% (inactive).
Consider `CSCCC1NC2(C(=O)Nc3ccc(Cl)cc32)[C@@H]2C(=O)N(C3CCCC3)C(=O)[C@H]12` (stereo partly drawn), for which, in [1], the percent of DMSO control GFP was 101% (inactive). For the same compound, the figures for the GFP response vs DMSO in assay [2] and in assay [4] were 109% (inactive) and 102% (inactive), respectively. For the same compound, the percent response of DMSO control in assay [3] was 103% (inactive). The GFP response, % of DMSO in assay [5] was 98.9% (inactive). In addition, the double positive events in [6] was 59.4%. Besides, the vesicle binding response in assay [6] was 121% (inactive). Besides, the values for the inhibition in assay [7], in assay [11] and in [15] were -37.3% (inactive), -6.32% (inactive) and -10% (inactive), respectively. Also, the superoxide response (% of plate) in assay [8] was 94.5% (inactive). Also, in [9], the aptamer binding inhibition is 6% (inactive). Also, the response in assay [10] is -27.1% (inactive); in assay [12], 1.16% (inactive). The binding (% of control) in assay [13] was 109% (inactive). In addition, the efflux inhibition (fraction of control) in [14] is -0.29 (inactive). For the same compound, the differentiation response in [16] was 1.28% (inactive).

The values are drawn from PubChem BioAssay.
